# From PubChem BioAssay (EPA / NIEHS)
# Where a structure was tested more than once in an assay, its records may differ in their call. Calls of active or inactive are those of the source. How the source made its calls: active means hit-call score of the fitted dose curve at least 0.9, where 1 is the maximum; inactive means score below 0.9.
# Assay: ATG_TAL_CIS: Attagene CIS-FACTORIAL HepG2 Assay for human TAL Basal Promoter (AID 2282966)
# Conditions: HepG2 Attagene cis-factorial TAL promoter reporter; actives raise or lower the signal
# Description: ATG_CIS is a cell-based, multiplexed-readout assay that uses HepG2, a human liver cell line, with measurements taken at 24 hours after chemical dosing in a 24-well plate.ATG_TAL_CIS is one of 52 assay component(s) measured or calculated from the ATG_CIS assay. It is designed to make measurements of mRNA induction, a form of inducible reporter, as detected with fluorescence intensity signals by Reverse transcription polymerase chain reaction (RT-PCR) and Capillary electrophoresis technology.Data from the assay component ATG_TAL_CIS was analyzed into 1 assay endpoint. This assay endpoint, ATG_TAL_CIS, was analyzed with bidirectional fitting relative to DMSO as the negative control and baseline of activity. Using a type of inducible reporter, measures of mRNA for gain or loss-of-signal activity can be used to understand the background control at the transcription factor-level as they relate to the gene . Furthermore, this assay endpoint can be referred to as a secondary readout, because this assay has produced multiple assay endpoints where this one serves a background control function. To generalize the intended target to other relatable targets, this assay endpoint is annotated to the background measurement intended target family, where the subfamily is internal marker.
# Human liver HepG2 cells are transiently transfected with multiple reporter transcription units (MRTUs) in 6-well plates using FuGene 6 reagent (Roche; 3 ml FuGene/1 mg DNA). The MRTU constructs are regulated by a cis-regulating element (promoter). […] A major difference between the CIS and TRANS system is that in CIS activities of endogenous TFs are measured, whereas the TRANS assay evaluates changes in activities of exogenous, chimeric NR-Gal4 proteins. […] At the end of 24 hour incubation, total RNA was isolated using TriZol reagent (Invitrogen). The isolated RNA is then reverse-transcribed using oligo(dT) primer and Mo-MLV reverse transcriptase (Invitrogen) with DNAse I (Ambion) treatment for 30 min. The one-tenth of the produced cDNA was amplified by PCR using Taq DNA polymerase (Invitrogen) and two reporter sequence-specific primers. The PCR products were fluorescently labeled by primer extension with 6-arboxyfluorescein (6-FAM) 5'-labeled reporter sequence-specific primer (2 min at 95 C, 20 s at 68 C and 10 min at 72 C) and these products were digested with 5U of HpaI (New England Biolabs) for 2h at 37 C. The fragments were purified using Qiaquick PCR columns (Qiagen), analyzed on an ABI 3130xL genetic analyzer (Applied Biosystems) with peak positions identified by using a set of X-rhodamine (ROX)-labeled MapMarker1000 molecular weight standards (BioVentures). The raw capillary electrophoresis data was processed using Attagraph software (Attagene).
SMILES,outcome,AC50
COc1ccc([N+](=O)[O-])cc1N,inactive,
CCCCCCCCCCCCCC[N+](C)(C)C,inactive,
CC(C)(C)c1ccc(O)c(C(C)(C)C)c1,inactive,
CCCCCCCC(=O)O,inactive,
CCc1ccc(CCOc2ccc(CC3SC(=O)NC3=O)cc2)nc1 (stereo not given),inactive,
O=[N+]([O-])c1ccc(O)cc1,inactive,
N#C[C@@H]1CC(F)(F)CN1C(=O)CNC1CC2CCC(C1)N2c1ncccn1 (stereo not given in full),inactive,
O=C(O)c1ccccc1C(c1ccc(O)cc1)c1ccc(O)cc1,inactive,
CC(=O)NC1(c2cccc(F)c2)CCN(CC[C@@]2(c3ccc(Cl)c(Cl)c3)CN(c3ccccc3)C(=O)CO2)CC1,inactive,
CCOC(=O)CC(O)(CC(=O)OCC)C(=O)OCC,inactive,
c1ccc2c(c1)Cc1ccccc1-2,inactive,
c1ccc2cc3c(ccc4ccccc43)cc2c1,inactive,
CC(C)(C)c1cccc(C(C)(C)C)c1O,inactive,
Nc1cccc2c(N)cccc12,inactive,
CCCCC(CC)COC(=O)CCCCC(=O)OCc1ccccc1 (stereo not given),inactive,
COc1cc(CCC(=O)CC(=O)CCc2ccc(O)c(OC)c2)ccc1O,inactive,
OC1CCCCC1,inactive,
O=C(O)Cc1cc(I)c(Oc2cc(I)c(O)c(I)c2)c(I)c1,inactive,67 µM (active)
CCCOc1sc(C(=O)N2CCC(c3cc(CN)ccc3F)CC2)c(C)c1Br,inactive,

SMILES,outcome,AC50
OC1CCC(C2CCCCC2)CC1 (stereo not given),inactive,
CCCCCCCCC(=O)O,inactive,
CC#C[C@]1(O)CC[C@H]2[C@@H]3CCC4=CC(=O)CCC4=C3[C@@H](c3ccc(N(C)C)cc3)C[C@@]21C,inactive,14.7 µM (active)
CC(C)(C)CC(C)(C)c1ccc(O)c(-n2nc3ccccc3n2)c1,inactive,
COC(=O)CCCCC(=O)OC,inactive,
CCCCC(CC)COC(=O)CCCCC(=O)OCC(CC)CCCC (stereo not given),inactive,
CCCCCCCCCCCCN1CCCC1=O,inactive,
CC1=C(/C=C/C(C)=C/C=C/C(C)=C/C(=O)O)C(C)(C)CCC1,inactive,
FC(F)(I)C(F)(F)C(F)(F)C(F)(F)C(F)(F)C(F)(F)I,inactive,
CCCCCCCCOC(=O)CCCCCCCCC(=O)OCCCCCCCC,inactive,
CC(O)C(=O)O (stereo not given),inactive,
CCCCCCCCCCCCc1ccccc1S(=O)(=O)O,inactive,
CC(=O)CC(C)(C)O,inactive,
Oc1cccc(O)c1,inactive,
CN1CCN(c2ccccc2/C=C2\SCCN(c3ccc(Cl)c(Cl)c3)C2=O)CC1,inactive,
O=C1OC2(c3ccccc31)c1cc(Br)c(O)c(Br)c1Oc1c2cc(Br)c(O)c1Br,inactive,
CCN(CC)CCNc1ccc(CNC=O)c2sc3ccc(OC)cc3c(=O)c12,inactive,
CN1CCC[C@H]1c1cccnc1,inactive,
CN(C)C=O,inactive,
